Screens deposited in PubChem by The Scripps Research Institute Molecular Screening Center.
MITF primary: inhibitors of human MITF | O75030 | AlphaScreen MITF homodimerization, bead proximity signal | inhibition, % at 2.6 µM | hit rate 0.91% among 650,000; in the data active = inhibition above about 50%;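 also: 0% = vehicle wells with protein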
GPR151 activ: activates the human receptor GPR151. PathHunter beta-arrestin GPR151 cells, luminescence. hit rate 1% among 650,000. Q8TDV0. activation, % at 11.2 µM; in the data active = activation above about 4.9%;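 also: 0% = median of compound wells and 100% = cells with positive control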
TEAD-YAP block: TEAD-YAP interaction inhibition. HEK-TIYL cells, TEAD-Gal4/YAP UAS-luciferase luminescence. inhibition, % at 9.12 µM. hit rate 1.4% among 640,000; in the data active = inhibition above about 32%;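 also: 0% = median of test compound wells and 100% = reference inhibitor wells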
FBW7 act: activators of human E3 ligase FBW7; normalized activity (activation), % at 26.1 µM; AlphaScreen FBW7–phospho-cyclin E peptide binding, activator screen; hit rate 0.13% among 650,000; Q969H0; in the data active = normalized activity above about 1.9%;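 also: purified mutant Fbw7 with reduced substrate affinity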
Target sequence (Q969H0 whole entry, looked up): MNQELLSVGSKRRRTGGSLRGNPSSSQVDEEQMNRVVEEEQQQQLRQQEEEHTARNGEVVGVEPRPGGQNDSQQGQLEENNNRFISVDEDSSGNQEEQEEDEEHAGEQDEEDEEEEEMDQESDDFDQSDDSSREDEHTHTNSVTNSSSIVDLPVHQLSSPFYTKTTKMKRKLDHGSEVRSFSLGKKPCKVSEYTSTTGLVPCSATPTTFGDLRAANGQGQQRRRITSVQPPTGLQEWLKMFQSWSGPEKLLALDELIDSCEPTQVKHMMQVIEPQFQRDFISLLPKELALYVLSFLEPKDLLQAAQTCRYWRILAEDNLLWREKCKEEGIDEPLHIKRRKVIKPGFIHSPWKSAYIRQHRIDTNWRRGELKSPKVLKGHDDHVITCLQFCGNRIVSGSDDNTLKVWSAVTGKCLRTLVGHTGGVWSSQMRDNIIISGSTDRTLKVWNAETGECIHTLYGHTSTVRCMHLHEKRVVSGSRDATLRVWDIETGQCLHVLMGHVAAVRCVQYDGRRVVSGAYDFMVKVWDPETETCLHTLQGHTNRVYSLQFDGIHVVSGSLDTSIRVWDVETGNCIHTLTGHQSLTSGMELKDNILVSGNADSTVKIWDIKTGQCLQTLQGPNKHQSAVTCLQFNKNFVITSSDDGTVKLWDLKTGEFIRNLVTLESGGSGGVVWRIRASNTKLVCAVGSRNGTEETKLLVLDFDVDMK
MITF inh conf: human MITF inhibition, confirmation; hit rate 16% among 4,700; inhibition, % at 2.6 µM; shares compounds with MITF primary; AID 1259372; AlphaScreen MITF homodimerization, biotin/His-MITF beads;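 active = inhibition above a cutoff derived from the DMSO control wells, cut at about 28% in these data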;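 also: 0% = MITF dimer wells with DMSO only; inhibitors lower the bead chemiluminescence by keeping MITF from dimerizing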
AlphaScreen intf2: AlphaScreen optical interference, counter-screen | inhibition, % at 2.6 µM | AID 1259376 | hit rate 7.6% among 4,700 | shares compounds with MITF primary | LysRS AlphaScreen counterscreen, signal interference, triplicate;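 active = inhibition above a cutoff derived from the DMSO control wells, cut at about 30% in these data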
Starred values were filed as active, the others as inactive; . = not tested or not shown. Hits are enriched below; roughly 3.5% of the tested compounds scored in any of these assays.

SMILES	MITF primary	GPR151 activ	TEAD-YAP block	FBW7 act	MITF inh conf	AlphaScreen intf2
COC(=O)c1ccc(CN2CCN(CC(=O)c3ccco3)CC2)cc1	70*	-2	1	0	5	19
CCOC(=O)c1c(NC(=O)C(C)Sc2nnc(CNC(=O)c3ccco3)n2Cc2ccccc2)sc2c1CCCCC2 (centres undefined)	3	-1	-4	0	.	.
CCc1ccc(CN2CCN(C3CCCCCC3)CC2)cc1	79*	-1	-13	0	2	-2
COc1cc(N2CCN(C(=O)c3ccc(OC)c(OC)c3)CC2)nc(C)n1	107*	0	8	0	-4	-8
Cc1sc2ncn(CC(=O)NCC(=O)Nc3ccc4c(c3)OCO4)c(=O)c2c1C	55*	-2	-8	0	-1	14
Cc1ccc(/C=N/N(CCO)C2=NS(=O)(=O)c3ccccc32)o1	-6	3	4	0	.	.
COc1ccc(OC)c(CN2CCN(Cc3cccc(Br)c3)CC2)c1	59*	0	0	0	18	18
COc1ccc(NC(=O)C23CC4CC(CC(C4)C2)C3)c2ccccc12	1	1	2	0	.	.
CN(CC(=O)NC1CCCCCC1)S(=O)(=O)c1cccc2nsnc12	-13	0	-2	0	.	.
CN1CCN(CCS(=O)(=O)OCC(F)(F)C(F)F)CC1	77*	2	0	0	11	-3
COc1ccc(CCNc2ncnc3c2cnn3C)cc1OC	-3	0	14	0	.	.
c1cncc(-c2n[nH]c(C3CCN(Cc4ccncc4)CC3)n2)c1	54*	-1	-3	0	5	11
Cc1ccc2c(c1)NC(=O)C(Cl)(C(F)(F)F)O2 (centres undefined)	-12	3	-7	0	.	.
CCCCCC(=O)NNC(=O)c1ccc(-c2ccccc2)cc1	76*	-1	-5	1	24	-5
COc1cccc(CN2CCN(Cc3ccccn3)CC2)c1OC	64*	0	-8	0	-4	13
COc1cc(OC)c(OC)cc1CN1CCN(C2CCC(C)CC2)CC1 (centres undefined)	72*	-2	-3	0	1	-1
COc1ccc(CN2CCN(S(C)(=O)=O)CC2)cc1Br	70*	0	10	0	5	16
O=C(CSc1ccc(Br)cc1)Nc1ccccc1O	8	2	-18	0	.	.
CCc1nc2sc(C(c3ccc(C(C)C)cc3)N3CCCC3)c(O)n2n1 (centres undefined)	57*	1	1	0	0	-3
CC(=O)c1ccc(OC(=O)c2ccccc2C(=O)Oc2ccc(C(C)=O)cc2)cc1	9	0	4	0	.	.
CN(/N=C/c1ccc(Br)cc1)C1=NS(=O)(=O)c2ccccc21	-10	2	2	0	.	.
COc1ccc(Cl)cc1NC(=O)CSc1ncccc1-c1nc2ccccc2[nH]1	16	0	7	0	.	.
CCN(CC(=O)Nc1ccc(NC(C)=O)cc1)CC(=O)Nc1ccc(Cl)c(Cl)c1	94*	-2	-7	0	11	14
COc1ccc(OC)c(CN2CCN(Cc3cccc(F)c3)CC2)c1	75*	0	-3	0	3	20
Cc1cccc(NC(=O)c2ccc(NS(=O)(=O)c3ccc4[nH]cc(C(=O)O)c(=O)c4c3)cc2)c1	70*	1	5	1	41*	-5
SMILES	MITF primary	GPR151 activ	TEAD-YAP block	FBW7 act	MITF inh conf	AlphaScreen intf2
C/C=C/c1ccc(OCCCCn2cncn2)c(OC)c1	55*	2	2	0	-10	-8
O=C(CNCc1ccc2c(c1)OCO2)Nc1ccccc1F	64*	0	1	0	4	16
COc1ccc(C(=O)N2CCN(Cc3cccc(Cl)c3)CC2)cc1OC	51*	-2	-3	0	5	12
c1cncc(CN2CCN(Cc3ccco3)CC2)c1	75*	1	2	0	9	-1
c1ccc(Nc2ccnc(Nc3ccc(N4CCOCC4)cc3)n2)cc1	7	0	1	0	.	.
CCC(=O)NC(=S)NNC(=O)c1ccccc1O	63*	-2	-10	-1	13	69*
CC(C)c1ccc(C(C)C)c(SCCc2ccccn2)c1	53*	0	8	0	-3	11
Cc1sc(NC(=O)CN(Cc2ccc(F)cc2)C(=O)C(C)(C)C)c(C(N)=O)c1C	68*	1	7	0	8	13
CCN1/C(=C/c2ccc3cc(C)ccc3[n+]2CC)Sc2cc(NC(C)=O)ccc21	20	0	10	0	.	.
Cc1ncsc1CCCNC(=O)CC1C(=O)NCCN1Cc1ccc(F)cc1 (centres undefined)	0	1	9	0	.	.
COc1ccc(S(=O)(=O)N(CC(=O)NCc2cccnc2)c2ccc(Cl)cc2)cc1	16	0	7	0	.	.
Cc1cc2ncn(S(=O)(=O)c3ccc(Cl)c(Cl)c3)c2cc1C	10	-1	4	0	.	.
O=C(NCc1ccccn1)c1nc(-c2cccnc2)no1	6	0	7	1	.	.
CCCCn1c(SCc2ccc([N+](=O)[O-])cc2)nc2ccsc2c1=O	86*	2	4	0	-2	1
CC(=O)Nc1nnc(SCC(=O)Nc2ccc(OC(F)(F)F)cc2)s1	2	-1	-1	0	.	.
Cc1ccc(C(C)(C)C)c(OCCN2CCOCC2)c1	65*	-1	1	0	7	5
O=C(CN1CCN(c2ccccc2F)CC1)N1CCCc2ccccc21	53*	2	7	0	9	22
Cc1ccc2sc(NC(=O)/C=C/C(=O)O)nc2c1	11	-3	14	0	.	.
O=C(CSc1nc2ccc(N3CCCCC3)cc2c(=O)n1Cc1ccccc1)NCc1ccco1	-5	4	-7	0	.	.
CCNc1cc(Nc2cc(OC)c(OC)c(OC)c2)nc(N)n1	25	-2	-6	0	.	.
CS(=O)(=O)N(CC(=O)NCc1cccnc1)c1ccc(I)cc1	-5	0	-3	0	.	.
CN(c1ccccc1)S(=O)(=O)c1ccc(/C(O)=C(\C#N)c2nc3ccccc3n2C)cc1	62*	0	1	0	-5	5
Cc1ccc(Cl)cc1N1CCN(C(=S)NCCN2CCOCC2)CC1	51*	-2	1	0	-1	3
CCN(CC)Cc1cccc2cccnc12	15	0	3	0	.	.
COc1cccc(C(=O)N2CCN(Cc3cccc(Br)c3)CC2)c1	54*	-2	10	1	-3	-2
Cc1ccccc1-n1c(C)nc2sc3c(c2c1=O)CCC3	6	-1	7	0	.	.
Cc1ccn2c(=O)nc(SCc3cccc(Cl)c3)nc2c1	-18	0	-12	0	.	.
C/C(=N\Nc1ccc(C(=O)O)cc1)c1cccc(Br)c1	5	-2	-78	0	.	.
